Compound activity deposited in PubChem BioAssay by National Center for Advancing Translational Sciences (NCATS).
Pol beta inh – inhibitors of human DNA polymerase beta. Pol beta primer extension/strand displacement, fluorescence kinetic. Potency, µM (series often up to 114 µM), most hits filed as inhibitors. AID 485314. 340,000 tested, 1.3% active
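Homogeneous kinetic assay of primer extension and strand displacement by 10 nM Pol beta, preincubated 15 min at room temperature with compound before 50 nM substrate (final) was added. Read at 0 and 10 min; four-parameter Hill fit.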
FEN1 inh – human FEN1 inhibition; Recombinant FEN1 flap cleavage, fluorescence, 15 min; Potency, µM (titrated, usually from 114 µM), usual class: inhibitors; 390,000 tested, 0.35% active; P39748; note: nearly all actives have a fitted effect of over 65% in size
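Concentration–response screening of FEN1 (10 nM): 15 min compound preincubation at room temperature, reaction started with 50 nM substrate and read at 0 and 15 min. Corrected, normalized data were fitted by a four-parameter Hill equation.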
Pol eta inh – inhibitors of human DNA polymerase eta. Q9Y253. 390,000 tested, 1.2% active. Potency, µM (series often up to 114 µM), hits mostly inhibitors. recombinant Pol eta, fluorescent DNA replication assay
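Pol eta at 10 nM preincubated with compounds 15 min at room temperature; reaction started with fluorescent substrate (50 nM final) and read kinetically at 0 and 10 min.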
Pol kappa inh – DNA polymerase kappa (human) inhibition; Q9UBT6; purified Pol kappa, fluorescent DNA synthesis assay, 10 min; Potency, µM (series often up to 107 µM), hits mostly inhibitors; 400,000 tested, 0.53% active
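Readout: fluorescence, taken kinetically at 0 and 10 min. Conditions: 10 nM Pol kappa, 15 min RT compound preincubation, 50 nM substrate final. Controls: enzyme-free buffer wells.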
WRN inhibitor – blocks human WRN helicase. AID 651768. Q14191. WRN helicase unwinding, fluorescent forked duplex, kinetic. 360,000 tested, 0.46% active. Potency, µM (series often up to 114 µM), most hits filed as inhibitors; note: nearly all actives have a fitted effect of over 55% in size
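WRN at 20 nM final was preincubated with compound for 15 min at room temperature; reaction started with 100 nM forked duplex oligonucleotide carrying fluorophore and quencher plus 2 mM ATP (final). Unwinding followed kinetically by red fluorescence (ex 525/em 598 nm).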
POLI inh – blocks human DNA polymerase iota activity; Pol iota fluorescent replication assay, 10 min; 390,000 tested, 1% active; Q9UNA4; Potency, µM (top dose mostly 115 µM), usual class: inhibitors
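Fluorescent replication assay read twice, at 0 min and 10 min after adding 50 nM (final) substrate. Enzyme (10 nM) and compounds were first incubated 15 min at room temperature; enzyme-free buffer wells were negative controls.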
Each line names hits and unclear results; the compound was inactive in the other large screens; ! = not confirmed by another sample. In the library only some 2.4% were active in any assay of this set; here they are far more common. Calls come from the whole dose curve; as a rule, active = well fitted curve in the direction sought with a large enough effect; inconclusive = small, poorly fitted or top-dose-only effect, or another doubt; inactive = no such curve, though single readings can be large; an effect the other way counts as inactive or inconclusive.

O=C(CCC1CC(=O)Nc2ccccc21)NCc1ccccc1 (configuration not stated)	Pol eta inh 89µM, POLI inh inconclusive
Cc1[nH]c(=O)c(C#N)c2c1CCCC2	none
Cc1ccc(NC(=O)Nc2cnc3ccccc3c2)cc1	Pol beta inh 20µM
CCCS(=O)(=O)c1ncc(Cl)c(C(=O)Nc2sc3c(c2C(=O)NCC)CCCC3)n1	none (no result: Pol beta inh, Pol eta inh, WRN inhibitor)
CCN1CCN(Cc2ccc(NC(=O)c3ccc(C)c(NC(=O)c4ccno4)c3)cc2C(F)(F)F)CC1	none
COc1ccc2nc(/C(C#N)=C\c3ccc(C(=O)O)cc3)[nH]c2c1	Pol eta inh 22µM, WRN inhibitor inconclusive
Cc1ccc2cccc(OCC(=O)c3cc(C)n(Cc4ccco4)c3C)c2n1	Pol beta inh 11µM (no result: FEN1 inh, Pol eta inh, Pol kappa inh, WRN inhibitor, POLI inh)
N#C/C(=C\c1ccc(OC(=O)c2cccs2)cc1)c1nc2ccccc2[nH]1	Pol beta inh 35µM, Pol eta inh inconclusive, WRN inhibitor inconclusive
CCOC(=O)c1cnc(SCC(=O)Nc2cc(OC)ccc2OC)nc1N	Pol beta inh 22µM, Pol eta inh inconclusive
Cc1[nH]c2ccccc2c1C(=O)CNc1ccc(Br)cc1	POLI inh inconclusive (no result: Pol beta inh, Pol eta inh, WRN inhibitor)
CC(=O)c1ccc(S(=O)(=O)N2CCNC(=O)C2)cc1	Pol eta inh 22µM, POLI inh inconclusive (no result: Pol beta inh)
CSCCC(NC(=O)c1ccccc1)C(=O)OCC(=O)NCc1ccco1 (configuration not stated)	Pol eta inh inconclusive, POLI inh 71µM (no result: Pol beta inh)
O=C(Nc1ccc2oc(-c3ccc(Cl)c(Cl)c3)nc2c1)c1ncn[nH]1	Pol beta inh 11µM, Pol eta inh inconclusive, Pol kappa inh inconclusive, POLI inh inconclusive
Cc1ccc(-n2c(CCC(=O)O)ccc2-c2cccs2)cc1Cl	Pol beta inh 2.51µM, POLI inh inconclusive (no result: WRN inhibitor)
COc1cccc(CNc2nc(Cl)nc3nc[nH]c23)c1	none (no result: Pol beta inh, Pol eta inh, WRN inhibitor)
Cc1c(Cl)cnc(NC(=O)COC(=O)C(NC(=O)c2ccco2)C(C)C)c1Cl (configuration not stated)	Pol beta inh 45µM, Pol eta inh 89µM, POLI inh inconclusive
COc1ccc(C(=O)OCC(=O)NC(C)(C)C)cc1[N+](=O)[O-]	none
CCC1Nc2ncnc(N3CCOCC3)c2N(Cc2ccccc2)C1=O (configuration not stated)	none (no result: Pol beta inh)
CCOCC(=O)Nc1cccc(-c2nc3cccnc3s2)c1C	none
Cc1ccc(NC(=O)CC2SC(=O)N(c3ccccc3)C2=O)cc1 (configuration not stated)	WRN inhibitor inconclusive
COc1ccc(-c2cc(C(=O)OCC(=O)N3CCOCC3)c3ccccc3n2)cc1	none (no result: Pol beta inh)
CC(=O)c1ccc(S(=O)(=O)Nc2ccc(C(=O)N(C)CC(=O)Nc3cccc(C)c3C)cc2)cc1	Pol eta inh 32µM, Pol kappa inh inconclusive, POLI inh inconclusive (no result: Pol beta inh)
C=CCSC1=N/C(=C\c2sccc2C)C(=O)S1	none
Oc1ccccc1C1C=C(c2ccc3c(c2)OCO3)NC(c2ccc(Br)cc2)N1 (configuration not stated)	POLI inh inconclusive (no result: Pol beta inh, Pol eta inh, WRN inhibitor)
O=C(OC1CCCCC1)c1ccc2c(c1)C1C=CCC1C(C(=O)O)N2 (configuration not stated)	Pol beta inh 2.24µM (no result: FEN1 inh, Pol eta inh, Pol kappa inh, WRN inhibitor, POLI inh)
O=[N+]([O-])c1ccc(Oc2ccc(S(=O)(=O)Nc3ccccc3)cc2)cc1	none
CCOc1cc(/C=C2\SC(=S)N(Nc3ccccc3)C2=O)ccc1O	Pol beta inh 13µM, FEN1 inh inconclusive, Pol eta inh inconclusive, Pol kappa inh inconclusive, WRN inhibitor 18µM, POLI inh inconclusive
CCCCCCCCN1[C@@H](CC(C)=O)c2ccc(/C=C/C(C)=O)cc2S1(=O)=O	POLI inh inconclusive (no result: Pol beta inh, Pol eta inh, WRN inhibitor)
O=C1C(Cl)=C(NS(=O)(=O)c2ccc([N+](=O)[O-])cc2)C(=O)c2ccccc21	Pol eta inh inconclusive, WRN inhibitor 79.4µM, POLI inh inconclusive
C=CCN1C(=O)/C(=C/c2ccc(-c3ccc(F)cc3)o2)SC1=S	Pol beta inh 10µM
CCc1ccc(C(=O)Cn2ncc(Cl)c(Cl)c2=O)cc1	Pol beta inh 50µM, Pol eta inh inconclusive, POLI inh inconclusive
O=C1CCN(Cc2ccccc2)CCN1CCSc1ccccc1	Pol kappa inh inconclusive, POLI inh 79µM!
Cc1c(C)c2ccc(OC(C)C(=O)N[C@@H](Cc3c[nH]c4ccccc34)C(=O)O)c(C)c2oc1=O (some centres not stated)	none
O=c1c2ccccc2nc2n1CCCCC2	none
CN(C)c1ccc(/C=C2\Cc3ccccc3C2=O)cc1	none (no result: Pol beta inh, Pol eta inh, WRN inhibitor)
CCc1ccc(NC(=O)N2CCOc3ccc(Cl)cc32)cc1	none (no result: WRN inhibitor)
c1cc2c(cc1Cc1cncc(Cc3ccc4c(c3)OCO4)c1)OCO2	none (no result: Pol beta inh, Pol eta inh, WRN inhibitor)
CCN(c1ccccc1)S(=O)(=O)c1cc(C(=O)NCc2ccco2)ccc1C	Pol eta inh 79µM, POLI inh inconclusive (no result: Pol beta inh)
CCC1=NN2C(=N)/C(=C\c3ccc(OCCOc4ccccc4)c(OC)c3)C(=O)N=C2S1	none (no result: FEN1 inh, Pol eta inh, Pol kappa inh, WRN inhibitor, POLI inh)
CCOc1ccc(-c2csc(/C(C#N)=C\c3ccc(O)c([N+](=O)[O-])c3)n2)cc1	Pol beta inh 28.2µM, FEN1 inh 79.4µM, Pol eta inh 22.4µM, WRN inhibitor inconclusive, POLI inh inconclusive
Cc1cc(Cl)ccc1OCC(=O)OC(C)C(=O)N(C)C (configuration not stated)	Pol beta inh inconclusive, Pol eta inh inconclusive, POLI inh 50.1µM
Cc1ccc(C(=O)N/N=C\c2ccc(-c3ccc(Cl)c(Cl)c3)o2)cn1	Pol beta inh 20µM
CCOC(=O)N1CCC(NC(=O)c2ccc3c(c2)N(Cc2ccccc2)C(=O)c2ccccc2S3(=O)=O)CC1	none (no result: Pol eta inh, WRN inhibitor)
O=C(CCCn1c(=S)[nH]c2cc3c(cc2c1=O)OCO3)NCc1cccc(Cl)c1	FEN1 inh inconclusive, Pol kappa inh inconclusive, POLI inh 45µM
Cc1ccc(CN2[C@H]3CCCC[C@@H]3OCCS2(=O)=O)cc1	none (no result: Pol beta inh, Pol eta inh, WRN inhibitor)
O=C(/C=C/c1ccc(Br)cc1)c1ccco1	WRN inhibitor inconclusive, POLI inh inconclusive
Cc1ccc(N2C(=O)CS(=O)(=O)C23C(=O)N(Cc2ccccc2C)c2ccccc23)cc1Cl (configuration not stated)	none (no result: WRN inhibitor)
C/C=C/C(=O)[C@@H](C)[C@@H](/C=C/C[Si](C)(C)C)c1ccccc1	none (no result: Pol beta inh, Pol eta inh, WRN inhibitor)
COc1cccc(C(=O)Nc2ccccc2C(=O)OCc2cc(=O)n3nc(C4CC4)sc3n2)c1	none (no result: WRN inhibitor)
COc1ccc2c(COC(=O)CC3Sc4ccccc4NC3=O)cc(=O)oc2c1 (configuration not stated)	Pol beta inh 35µM, Pol eta inh 20µM, POLI inh inconclusive
CC1=C(CCC(=O)O)c2cc3nc(cc4[nH]c(cc5[nH]c(cc1n2)c(C)c5C(C)O)c(C)c4C(C)O)C(C)=C3CCC(=O)O (configuration not stated)	Pol kappa inh 20µM (no result: Pol beta inh, FEN1 inh, Pol eta inh, WRN inhibitor, POLI inh)
Cc1nnc(N2CCCC(C(=O)NCc3ccccc3)C2)c2nn(-c3ccccc3)c(C)c12 (configuration not stated)	none (no result: WRN inhibitor)
